Nrf2 block: inhibitors of Nrf2 signaling; A549 ARE-Fluc reporter, luciferase luminescence, 18-24 h; Potency, µM (doses to about 46 µM), inactives show at the top dose activity change, negative = inhibition, most hits filed as inhibitors; 2.1% of 360,000 active; AID 504444; also: % is scaled to controls: 0 for no effect and ±100 for the full control effect; nearly all actives have a fitted effect of over 60% in size
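Nrf2 function is reported as luminescence of an ARE-controlled luciferase in A549 cells. Compounds were tested at several concentrations, and a CellTiter-Fluor read on the same wells flagged cytotoxicity.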
A549 tox: counter-screen for Nrf2 inhibitors: cytotoxicity in A549 cells; A549 ARE-Fluc cells, CellTiter-Fluor viability, 18-24 h; Potency, µM (doses to about 46 µM), inactives show top-dose activity change, negative = cytotoxicity, hits mostly inhibitors; 0.16% of 390,000 active; also: % is scaled to controls: 0 for no effect and ±100 for the full control effect
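Cytotoxicity counterscreen: CellTiter-Fluor fluorescence was measured in A549 ARE_Fluc cells after 18-24 h of compound exposure in a concentration series. The subsequent BugLite luminescent read reports ARE-luciferase activity.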
ATXN2 expr inh: reduces ATXN2 reporter expression in HEK-293 cells; HEK-293 ATXN2-luciferase reporter, luminescence, 24 h; Potency, µM (series often up to 57 µM), without a hit: at the highest dose activity change, negative = inhibition, hits mostly inhibitors; 0.72% of 360,000 active; AID 1745845; also: % is scaled to controls: 0 for no effect and ±100 for the full control effect; nearly all actives have a fitted effect of over 55% in size
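qHTS (up to 57 uM final) was run with 24 h compound exposure of reporter cells at 37 °C. Each well was multiplexed: SteadyGlo luminescence measured ATXN2-luciferase expression after a fluorogenic Gly-Phe-AFC viability readout (25 uM final).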
HepG2 viability: counter-screen for TGF-b inhibitors: cytotoxicity in HepG2 cells; HepG2 CAGA-GFP viability, ATP luminescence, 18 h; Potency, µM (top dose mostly 46.1 µM), for inactives: at the top dose activity change, negative = cytotoxicity, actives largely listed as cytotoxic; 0.76% of 410,000 active
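CellTiter-Glo luminescence gave cytotoxicity after 18 hours at 37 degrees C. The cells were HepG2 CAGA-GFP in 1% FBS DMEM, stimulated with 500 pg/mL TGF-beta after compound addition. %Activity was normalised to no-cell wells (complete cell-killing) and DMSO (no toxicity), and curves were fitted and classified.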
S2 tox: viability counter-screen for ATXN expression inhibitors; AID 651635; S2 cells (HEK-293 line with an ATXN2-luciferase reporter) viability, CellTiter-Fluor protease fluorescence, 24 h; Potency, µM (highest dose often 56.7 µM), hits mostly cytotoxic; 0.49% of 400,000 active; also: nearly all actives have a fitted effect of over 40% in size
TGFb SMAD3 inh: blocks TGF-b signaling; 1.2% of 410,000 active; AID 588855; Potency, µM (titrated, usually from 46.1 µM), for the others: at the top dose activity, negative = inhibition, actives largely listed as inhibitors; HepG2 CAGA-GFP TGF-b/SMAD3 reporter, GFP fluorescence, 18 h; TGF-beta stimulated, 500 pg/mL final; also: % is scaled to controls: 0 for no effect and ±100 for the full control effect; nearly all actives have a fitted effect of over 65% in size
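Read-out: total well GFP (ex488/em500-530) summed from mean per-cell fluorescence. Cells: HEPG2 CAGA-GFP, 1% FBS DMEM, 18 h at 37 degrees C with 500 pg/mL final TGF-beta. Unstimulated wells served as the full-inhibition control; stimulated DMSO wells = 0%.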
Active calls of the source: *; i = inactive; u = inconclusive; x = no result shown; [ ] = another dose, or the depositor's remark. Hits are enriched below; roughly 3.8% of the tested compounds scored in any of these assays. Calls follow the shape of the dose curve; as a rule, active = well fitted curve in the direction sought with a large enough effect; inconclusive = small, poorly fitted or top-dose-only effect, or another doubt; inactive = no such curve, though single readings can be large; an effect the other way counts as inactive or inconclusive. Potency is read from the fitted curve at half-maximal effect.

SMILES | Nrf2 block | A549 tox | ATXN2 expr inh | HepG2 viability | S2 tox | TGFb SMAD3 inh
O=C(c1ccco1)N1CCN(c2ccc(N3CCCCC3)nn2)CC1 | u | 7.5% | 35.5% | -2.3% | i | 16.5%
COc1cc(OC)cc(C(=O)Nc2ccc(NC(=O)c3ccco3)c(Cl)c2)c1 | 25.9µM* | u | u | -60.3% | i | -12.0%
O=C1C2C3C=CC(C3)C2C(=O)N1c1cccc(-c2nc3ccccc3o2)c1 (stereo unspecified) | 16.1% | -3.4% | 0.0% | 1.4% | i | 2.2%
C/C(=N/NC(=O)C(C)n1nc(C)c([N+](=O)[O-])c1C)c1ccc(OCC(N)=O)cc1 (stereo unspecified) | -18.2% | 1.3% | -3.3% | -16.3% | i | -1.8%
Cc1ccc(S(=O)(=O)N(C)C)cc1NC(=O)CCCNC(=O)c1ccc(Cl)cc1 | -0.6% | 3.7% | 4.5% | 13.5% | i | -0.4%
CCc1ccc(S(=O)(=O)Nc2cccc(C3OCCCO3)c2)cc1 | 10.3µM* | -1.8% | -3.1%[11.3 µM] | 16.3% | i | 13.8%
CC(=NNC(=S)N(Cc1ccccn1)Cc1ccccn1)c1cnccn1 | u | u | 1.26µM* | -44.3% | u | u
CC(C)[C@H](NC(=O)OC(C)(C)C)c1nnc(SCC(=O)Nc2ccc(Br)cc2)o1 | u | -23.7% | -0.2% | -29.3% | i | -4.3%
CC(C)(C)C(=O)Nc1ccc(C(=O)Nc2cccc(Oc3ccc(C(=O)O)c(C(=O)O)c3)c2)cc1 | 20.6µM* | 1.8% | x | 13.3% | x | -1.3%
CCOC(=O)Cc1csc(SCC(=O)N(CC(C)C)c2c(N)n(Cc3ccccc3)c(=O)[nH]c2=O)n1 | 7.9% | 1.6% | 4.1% | -1.4% | u | 12.5%
CCOC(=O)CC(NC(=O)CCc1c(C)nc2c(-c3ccccc3)c(C)nn2c1C)c1ccc(C)cc1 (stereo unspecified) | u | u | u | 1.3% | i | 10µM*
COC(=O)[C@@H](NC(=O)N1CCC(C)CC1)C(C)C | 0.8% | 1.8% | -3.3% | 0.447µM* | i | 4.1%
Cc1ccc(N2CCN(S(=O)(=O)c3ccc(Cl)s3)CC2C)cc1 (stereo unspecified) | 13µM* | -3.5% | -17.7% | -1.5% | i | u
COc1ccc(-c2nc3ccccc3n2Cc2ccc(C)cc2)cc1 | x | -2.0% | 11.3% | -7.3% | i | u
Oc1ccc(/C=N/Nc2nccnc2Cl)cc1 | u | 0.3% | 21.5% | -78.0% | i | -0.4%
Cc1cc(C(=O)NC2CCCc3c2cnn3-c2ccc(C)c(C)c2)no1 (stereo unspecified) | 10.3µM* | -18.9% | -24.0% | -31.8% | i | -22.0%
Cc1ccc(NC(=S)/C(C#N)=C2/Nc3ccccc3S2)cc1 | x | x | x | -37.9% | i | 20µM*
CC(=O)Nc1cc2cc(NS(=O)(=O)c3ccc(Cl)cc3)ccc2oc1=O | 25.5% | 6.0% | 0.5% | 0.199µM* | i | 3.9%
COc1cc(-c2noc(C)c2C#Cc2ccsc2)cc(OC)c1OC | 18.7% | -1.7% | 0.0% | -19.9% | i | 11.2µM*
COc1ccc(CCC(=O)OCC(=O)c2c(N)n(CC(C)C)c(=O)n(C)c2=O)cc1 | 23.1µM* | -11.4% | 2.3% | 19.7% | i | 5.8%
CCn1cc2nc(SCc3cccc(C(F)(F)F)c3)n(CCc3ccccc3)c(=O)c2n1 | 14.6µM* | 2.3% | -26.2% | -18.5% | i | u
COc1ccccc1C1c2[nH]c3ccccc3c2C[C@H]2C(=O)N(C3CCN(Cc4ccccc4)CC3)CC(=O)N12 (stereo partly specified) | -10.8% | u | -24.4% | -43.3% | u | 11.2µM*
CC1(C)S[C@@H]2[C@H](NC(=O)COc3ccccc3)C(=O)N2[C@@H]1C(=O)OCc1cccc2cccnc12 | x | x | x | 10.4% | x | u
